In the supplement of paper PMC12067926 one finds relative growth data, which are given here for 37 molecules.

Unmarked numbers belong to inactive results.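 Rule for the calls: active = growth AUC significantly below the DMSO wells by Dunnett test; inactive = the rest.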

For this assay, the system named is Pseudomonas 2 (Pseudomonas vancouverensis). As to the kind of experiment: relative growth (AUC of 72 h growth curve relative to DMSO control, dAUC) (ratio); higher = more growth (less inhibition), active = hit call of the paper. Particulars: 20 µM. The method in brief: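 Bacterial isolates from Icelandic stream sediments and Silwood Park soil, plus whole sediment communities, were grown to carrying capacity in Luria–Bertani medium, then diluted 1:100 into 96-well plates with each chemical at 20 µM (1% DMSO). A600 was read hourly for 72 h on a plate reader, with brief shaking before each read. Relative growth (dAUC) is the spline-integrated area under the growth curve, averaged over three biological replicates and divided by the mean of the DMSO controls.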
As for `CNC(=O)CSP(=S)(OC)OC`, the relative growth was 0.991.
For `N#CCNC(=O)c1cnccc1C(F)(F)F`, the relative growth is 0.996.
On to `COP(=O)(OC)OC=C(Cl)Cl`, for which the relative growth was 0.963.
With `CCc1cc(C)cc(CC)c1-c1c(OC(=O)C(C)(C)C)n2n(c1=O)CCOCC2`, the relative growth is 0.992.
In the case of `CCOc1ccc(C(C)(C)COCc2cccc(Oc3ccccc3)c2)cc1`, the relative growth is 0.998.
For the molecule `COc1ncc(F)c2nc(S(=O)(=O)Nc3c(F)cccc3F)nn12`, the relative growth was 1.02.
As for `O=[N+]([O-])c1cc(C(F)(F)F)c(Cl)c([N+](=O)[O-])c1Nc1ncc(C(F)(F)F)cc1Cl`, the relative growth was 0.795 (active).
With `COP(=S)(OC)Oc1ccc(SC)c(C)c1`, the relative growth is 0.973.
In the case of `CCCCCCCCCCCCNC(=N)N`, the relative growth was 0.94.
For `CC(C)NC(=O)N1CC(=O)N(c2cc(Cl)cc(Cl)c2)C1=O`, the relative growth was 0.94.
On to `CCCCOC(=O)[C@H](C)Oc1ccc(Oc2ccc(C#N)cc2F)cc1`, for which the relative growth is 1.08.
For `CCc1cccc(C)c1N(C(=O)CCl)[C@@H](C)COC`, the relative growth was 0.996.
Regarding `CC(C1CC1)C(O)(Cn1cncn1)c1ccc(Cl)cc1` (configuration not stated), the relative growth is 0.955.
Turning to `CC(COc1ccc(Oc2ccccc2)cc1)Oc1ccccn1` (configuration not stated), the relative growth was 1.
For `CCNc1nc(Cl)nc(NC(C)C)n1`, the relative growth was 0.95.
As to `N#C/N=C1\SCCN1Cc1ccc(Cl)nc1`, the relative growth was 1.01.
`CCCC1COC(Cn2cncn2)(c2ccc(Cl)cc2Cl)O1` (configuration not stated): the relative growth is 0.967.
The same measure for `COc1cc(C)c(C(=O)c2c(OC)ccc(Br)c2C)c(OC)c1OC`: 1.01.
Take `C/C(=N\C#N)N(C)Cc1ccc(Cl)nc1`: the relative growth was 1.
Regarding `CCCCN(CCCC)SN(C)C(=O)Oc1cccc2c1OC(C)(C)C2`, the relative growth is 1.03.
As to `N#Cc1c(Cl)c(Cl)c(Cl)c(C#N)c1Cl`, the relative growth is 0.972.
As to `Cc1nc(N(C)C)nc(OC(=O)N(C)C)c1C`, the relative growth is 0.96.
Take `CC(C)CC(C)c1sccc1NC(=O)c1cn(C)nc1C(F)(F)F` (configuration not stated): the relative growth is 0.985.
Consider `Fc1ccc(Oc2ccnc3cc(Cl)cc(Cl)c23)cc1`, for which the relative growth was 1.02.
With `CC1(C)C(C=C(Cl)Cl)C1C(=O)OCc1cccc(Oc2ccccc2)c1` (configuration not stated), the relative growth was 0.97.
Turning to `Oc1ccccc1-c1ccccc1`, the relative growth was 0.98.
On to `CCC(C)c1ccccc1OC(=O)NC` (configuration not stated), for which the relative growth was 1.01.
The same measure for `CN/C(=N\[N+](=O)[O-])NCc1cnc(Cl)s1`: 0.964; for `O=C(O)c1nc(Cl)ccc1Cl`: 0.984; for `CC1(C)[C@H](/C=C(\Cl)C(F)(F)F)[C@@H]1C(=O)OC(C#N)c1cccc(Oc2ccccc2)c1` (some centres not stated): 1.02.
For the molecule `O=C(NC(=O)c1c(F)cccc1F)Nc1ccc(OC(F)(F)C(F)OC(F)(F)F)c(Cl)c1` (configuration not stated), the relative growth is 1.01.
Regarding `O=C1C=C(N(Cc2ccc(Cl)nc2)CC(F)F)CO1`, the relative growth was 0.993.
The same measure for `O=C(O)COc1ccc(Cl)cc1Cl`: 0.971; for `COc1ccc(C(=CC(=O)N2CCOCC2)c2ccc(Cl)cc2)cc1OC` (mixture of isomers): 0.999.
The same measure for `CCN(CC)c1nc(C)cc(OP(=S)(OC)OC)n1`: 1; for `Oc1ccc(Cl)cc1Cc1cc(Cl)ccc1O`: 0.755 (active).
The same measure for `N#CC(CCc1ccc(Cl)cc1)(Cn1cncn1)c1ccccc1` (configuration not stated): 0.921.
